In PubChem BioAssay one finds composite z-score and z-score data, which are given here for five compounds.

Experiment [1] has as its system Plasmodium falciparum Sir2 (PF13_0152, Sir2A). Nature of the experiment: pfSir2 binders on small-molecule microarrays, primary screen, biochemical, small-molecule microarray, 635 nm fluorescence (AID 1098).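 Further: score merges spot fluorescence intensity with its signal-to-noise ratio.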 The note with it: small-molecule microarray binding, fluorescence 635 nm; higher = more signal.
Experiment [2] is described as follows: small-molecule microarray binders of probe aDKK1, primary screen, biochemical, biotinylated probe, 635/667 nm fluorescence (AID 1099).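 Further: score merges 667nm spot fluorescence with signal to noise across triplicate slides.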 The note with it: higher = more signal.
A short description of experiment [3]: small-molecule microarray binders of probe aCHRDL2, primary screen, biochemical, biotinylated probe, 635/667 nm fluorescence (AID 1100). Conditions: higher = more signal.
Experiment [4] in a line: splicing luciferase reporter signal modulators, primary screen, spliceosome inhibition project, cell-based, HEK293, splice +/- reporter (AID 1101).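 Further: HEK293 cells carrying a splicing-competent luciferase reporter gene; test concentration not given here.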 The note with it: luminescence, 24 h, higher = more signal, called active from +8 up or from −8 down.
Experiment [5] deals with Fibroblast growth factor 10 (Homo sapiens) (UniProt O15520). In words: FGF10 binders on small-molecule microarrays, primary screen, biochemical, small-molecule microarray, 635 nm fluorescence (AID 1102). Conditions: FGF10 binding, fluorescence 635 nm, higher = more signal.
Chain of Fibroblast growth factor 10 (Homo sapiens) (O15520 whole entry, looked up): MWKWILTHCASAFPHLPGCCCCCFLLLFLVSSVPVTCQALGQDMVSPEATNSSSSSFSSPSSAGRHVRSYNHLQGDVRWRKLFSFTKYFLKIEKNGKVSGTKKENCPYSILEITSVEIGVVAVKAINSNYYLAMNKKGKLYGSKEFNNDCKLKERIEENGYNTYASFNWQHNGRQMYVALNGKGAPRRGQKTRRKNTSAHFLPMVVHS
Experiment [6] deals with glycogen synthase kinase-3 (GSK3A per assay name; protocol says GSK3B). Nature of the experiment: GSK3 binders on small-molecule microarrays, primary screen, biochemical, small-molecule microarray, 635 nm fluorescence, GSK3A (AID 1103). Further: the record names both GSK3A and GSK3B. Conditions: small-molecule microarray binding, fluorescence 635 nm; higher = more signal.
For experiment [7], the target named is Epidermal growth factor receptor (Homo sapiens) (UniProt P00533). Nature of the experiment: EGFR binders on small-molecule microarrays, primary screen, biochemical, small-molecule microarray, 635 nm fluorescence (AID 1104).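 Further: score merges 667 nm emission intensity with spot signal to noise over triplicate slides.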 The note with it: EGFR binding, higher = more signal.
Chain of Epidermal growth factor receptor (Homo sapiens) (P00533 whole entry, looked up): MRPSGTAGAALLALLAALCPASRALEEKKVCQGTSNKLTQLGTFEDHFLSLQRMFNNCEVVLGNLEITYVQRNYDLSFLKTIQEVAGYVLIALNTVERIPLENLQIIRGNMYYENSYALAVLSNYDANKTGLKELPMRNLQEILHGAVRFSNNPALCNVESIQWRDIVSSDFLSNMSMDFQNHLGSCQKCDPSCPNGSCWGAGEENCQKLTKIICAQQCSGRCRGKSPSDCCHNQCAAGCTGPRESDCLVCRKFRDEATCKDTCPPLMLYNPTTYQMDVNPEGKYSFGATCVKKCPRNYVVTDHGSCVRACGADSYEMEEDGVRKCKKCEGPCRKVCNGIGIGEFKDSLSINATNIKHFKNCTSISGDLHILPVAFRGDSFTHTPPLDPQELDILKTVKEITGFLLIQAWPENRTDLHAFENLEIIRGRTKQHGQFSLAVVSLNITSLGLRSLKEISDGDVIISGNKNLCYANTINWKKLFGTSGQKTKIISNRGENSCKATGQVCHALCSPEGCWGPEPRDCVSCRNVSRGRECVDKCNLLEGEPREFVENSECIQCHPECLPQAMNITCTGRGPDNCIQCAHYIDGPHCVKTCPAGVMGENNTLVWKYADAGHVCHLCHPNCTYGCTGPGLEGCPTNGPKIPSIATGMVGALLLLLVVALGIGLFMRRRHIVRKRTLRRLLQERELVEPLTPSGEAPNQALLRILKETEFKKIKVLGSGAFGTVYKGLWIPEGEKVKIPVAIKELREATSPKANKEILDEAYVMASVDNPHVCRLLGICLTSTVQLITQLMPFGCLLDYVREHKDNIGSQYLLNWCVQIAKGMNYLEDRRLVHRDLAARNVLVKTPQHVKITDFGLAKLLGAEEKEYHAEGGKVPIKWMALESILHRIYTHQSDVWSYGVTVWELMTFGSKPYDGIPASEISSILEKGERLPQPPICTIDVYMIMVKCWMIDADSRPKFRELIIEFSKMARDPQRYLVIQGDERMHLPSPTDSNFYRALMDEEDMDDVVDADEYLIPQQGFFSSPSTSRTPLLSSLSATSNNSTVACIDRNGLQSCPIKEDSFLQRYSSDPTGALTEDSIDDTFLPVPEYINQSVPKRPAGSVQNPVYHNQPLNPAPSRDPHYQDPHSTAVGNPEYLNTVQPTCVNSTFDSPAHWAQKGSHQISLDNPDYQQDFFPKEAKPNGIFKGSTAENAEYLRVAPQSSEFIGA
For experiment [8], the target named is Follistatin-related protein 3 (Homo sapiens) (UniProt O95633). Nature of the experiment: FSTL3 binders on small-molecule microarrays, primary screen, biochemical, small-molecule microarray, 635 nm fluorescence (AID 1105).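 Further: score merges emission near 667 nm and signal to noise per printed spot across three slides.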 The note with it: FSTL3 binding, higher = more signal.
Chain of Follistatin-related protein 3 (Homo sapiens) (O95633 whole entry, looked up): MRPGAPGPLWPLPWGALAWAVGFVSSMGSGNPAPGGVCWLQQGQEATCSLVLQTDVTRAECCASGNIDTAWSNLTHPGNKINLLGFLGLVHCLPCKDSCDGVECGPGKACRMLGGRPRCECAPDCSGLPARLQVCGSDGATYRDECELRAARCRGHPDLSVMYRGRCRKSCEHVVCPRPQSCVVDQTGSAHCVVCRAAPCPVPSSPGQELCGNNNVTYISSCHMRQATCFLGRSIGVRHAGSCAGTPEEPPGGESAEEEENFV
In experiment [9] the target is Dickkopf-related protein 1 (Homo sapiens) (UniProt O94907). In words: DKK1 binders on small-molecule microarrays, primary screen, biochemical, small-molecule microarray, 635 nm fluorescence scan (AID 1106).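 Further: score merges emission near 667 nm with signal to noise over three replicate slides.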 The note with it: DKK1 binding, higher = more signal.
Chain of Dickkopf-related protein 1 (Homo sapiens) (O94907 whole entry, looked up): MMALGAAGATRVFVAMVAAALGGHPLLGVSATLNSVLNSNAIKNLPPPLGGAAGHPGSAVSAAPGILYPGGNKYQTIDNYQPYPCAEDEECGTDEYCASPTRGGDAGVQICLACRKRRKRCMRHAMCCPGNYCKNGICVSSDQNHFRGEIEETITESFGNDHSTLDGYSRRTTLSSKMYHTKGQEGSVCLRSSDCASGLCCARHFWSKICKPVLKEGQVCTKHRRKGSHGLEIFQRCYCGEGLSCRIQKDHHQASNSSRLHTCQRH
The subject of experiment [10] is Inhibin beta A chain (activin A). Nature of the experiment: INHBA (activin A) binders on microarrays, primary screen, biochemical, small-molecule microarray, 635 nm fluorescence scan (AID 1107).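 Further: mouse activin A protein probed at 4.33 µg/mL on printed slides; score merges bound-protein fluorescence near 667 nm with spot signal-to-noise.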 Conditions: small-molecule microarray binding, higher = more signal.
Experiment [11] concerns Human papillomavirus type 1a protein E7 (residues 44-93). Nature of the experiment: HPV1a E7 fragment binders on microarrays, primary screen, biochemical, small-molecule microarray, residues 44-93, 635 nm fluorescence (AID 1108).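 Further: E7 fragment applied at 1 µg/mL in TBST for 1 h at 4 C; score combines spot fluorescence with its signal to noise ratio.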 The note with it: small-molecule microarray binding, fluorescence 635 nm; higher = more signal.
The nature of experiment [12]: modulators of HCV replicon luciferase signal, primary screen, HCV replication inhibitor project, Huh7 cells, luciferase reporter (AID 1109).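 Further: huh7 hepatoma cells harbouring a luciferase neomycin HCV replicon reporter; luciferase luminescence as measure of HCV replicon replication; test concentration not given here.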 The note with it: 48 h, higher = more signal.
The target in experiment [13] is Left-right determination factor 2 (Homo sapiens) (UniProt O00292). Nature of the experiment: LEFTY2 binders on small-molecule microarrays, primary screen, biochemical, small-molecule microarray, 635 nm fluorescence scan (AID 1110). Conditions: LEFTY2 binding, higher = more signal.
Chain of Left-right determination factor 2 (Homo sapiens) (O00292 whole entry, looked up): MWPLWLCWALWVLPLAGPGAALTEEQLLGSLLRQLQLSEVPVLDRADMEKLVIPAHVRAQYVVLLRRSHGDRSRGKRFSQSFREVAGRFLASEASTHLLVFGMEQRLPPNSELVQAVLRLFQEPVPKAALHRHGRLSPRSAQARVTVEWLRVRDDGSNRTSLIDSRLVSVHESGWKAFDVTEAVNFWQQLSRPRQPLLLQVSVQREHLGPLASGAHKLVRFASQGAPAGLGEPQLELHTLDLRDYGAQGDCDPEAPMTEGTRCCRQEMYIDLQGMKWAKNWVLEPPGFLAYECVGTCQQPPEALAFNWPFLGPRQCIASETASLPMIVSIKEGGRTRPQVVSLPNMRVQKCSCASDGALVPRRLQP
The target in experiment [14] is Calmodulin-1 (Homo sapiens) (UniProt P0DP23). Nature of the experiment: CALM1 binders on microarrays, EGTA buffer, profiling panel, biochemical, small-molecule microarray, Cy5-labelled CALM1 (AID 1111).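 Further: labelled calmodulin applied in Tris saline Tween buffer holding calcium plus EGTA and DTT.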 Conditions: Cy5-CALM1 binding fluorescence, higher = more signal.
Experiment [15] has the same target. Nature of the experiment: calcium-bound CALM1 binders on microarrays, profiling panel, artefact control for SMM control-protein annotation, biochemical, small-molecule microarray, Cy5-labelled CALM1, plus calcium (AID 1112).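 Further: score merges spot fluorescence with signal to noise from triplicate slides.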 Conditions: Cy5-CALM1 binding fluorescence, higher = more signal.
Experiment [16] can be described thus: small-molecule microarray binders of probe aWnt5a, primary screen, biochemical, biotinylated probe, 635/667 nm fluorescence (AID 1113).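 Further: score merges 667 nm fluorescence intensity with signal-to-noise per printed feature.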 The note with it: higher = more signal.
Experiment [17] can be described thus: small-molecule microarray binders of probe aShh, primary screen, biochemical, biotinylated probe, 635/667 nm fluorescence (AID 1114).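 Further: probe is biotin-labelled aShh protein from a stem cell growth factor screen; measures binding of labelled protein to compounds printed on the slide; score merges feature fluorescence at 667 nm with signal-to-noise.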 Conditions: higher = more signal.
Experiment [18] in a line: small-molecule microarray binders of probe aNog, primary screen, biochemical, biotinylated probe, 635/667 nm fluorescence (AID 1115).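 Further: probe is biotinylated aNog protein used at 0.15 µg/mL for 1 h at 4 C; z-score combines 667 nm fluorescence of each spot with its signal to noise.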 Conditions: higher = more signal.
The target in experiment [19] is Torsin-1A-interacting protein 1 (Homo sapiens) (UniProt Q5JTV8). In words: LAP1 binders from COS7 cell lysate, primary screen, small-molecule microarray, 635/667 nm fluorescence (AID 1116). The note with it: COS7-hLAP1 lysate binding, 635 nm fluorescence, higher = more signal.
Chain of Torsin-1A-interacting protein 1 (Homo sapiens) (Q5JTV8 whole entry, looked up): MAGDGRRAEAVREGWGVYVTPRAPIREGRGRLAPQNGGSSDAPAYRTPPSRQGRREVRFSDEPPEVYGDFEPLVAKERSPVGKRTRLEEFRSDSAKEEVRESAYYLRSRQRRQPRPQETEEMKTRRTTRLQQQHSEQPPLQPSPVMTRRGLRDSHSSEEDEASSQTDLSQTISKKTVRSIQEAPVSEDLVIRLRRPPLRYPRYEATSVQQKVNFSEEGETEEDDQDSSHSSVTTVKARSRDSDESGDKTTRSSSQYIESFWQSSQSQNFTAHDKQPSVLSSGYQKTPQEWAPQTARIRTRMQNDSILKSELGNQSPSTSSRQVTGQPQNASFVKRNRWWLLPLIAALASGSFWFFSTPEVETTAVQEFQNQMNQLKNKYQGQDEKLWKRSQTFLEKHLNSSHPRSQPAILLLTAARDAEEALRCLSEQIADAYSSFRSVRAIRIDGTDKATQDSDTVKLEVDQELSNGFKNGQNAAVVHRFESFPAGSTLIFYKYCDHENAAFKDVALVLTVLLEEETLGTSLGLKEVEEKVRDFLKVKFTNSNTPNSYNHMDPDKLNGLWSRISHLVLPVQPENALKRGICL
The target in experiment [20] is Alpha-bungarotoxin (Bungarus multicinctus) (UniProt P60615). Nature of the experiment: alpha-bungarotoxin binders on microarray, profiling panel, artefact control for SMM control protein annotation, biochemical, small-molecule microarray, Alexa647 label, 635/667 nm fluorescence (AID 1117). The note with it: alpha-BTX-A647 binding fluorescence, higher = more signal.
Chain of Alpha-bungarotoxin (Bungarus multicinctus) (P60615 whole entry, looked up): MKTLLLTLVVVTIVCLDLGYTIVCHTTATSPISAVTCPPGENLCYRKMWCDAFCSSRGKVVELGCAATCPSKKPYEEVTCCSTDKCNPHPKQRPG

The source made the active and inactive calls.

For the compound `O=C1C[C@]2(c3ccc([N+](=O)[O-])cc3)C(=O)N(CC(F)(F)F)c3cc(CO)ccc3[C@H]2N1CC12CC3CC(CC(C3)C1)C2`, the composite z-score in [1] was 1.75; in [2], -0.157; in experiment [3], 0.115; in experiment [5] it was 0.0399; in experiment [6], 0.284; in experiment [7], -0.736. Also, the composite z-score in experiment [8] is 0.23; in experiment [9] it was 0.301; in [10] it was 0.36; in experiment [11] it was 0.193; in experiment [13], -0.211; in [14], -0.28. The composite z-score is -0.285 in [15]; -0.147 in [16]; -0.229 in experiment [17]; -0.364 in [18]; -0.371 in experiment [19]; 0.224 in [20]. Besides, the figures for the z-score in experiment [4] and in [12] were 0.452 (inactive) and -0.156, respectively.

With `CCOC(=O)C[C@H]1[C@H](OC(=O)c2ccc(-c3ccccc3)cc2)[C@@H](NC(=O)Cc2ccc(OC)cc2)c2cc(OCCCO)ccc2N1C(=O)c1ccc2ccccc2n1`, the composite z-score in experiment [1] is 0.042; in experiment [2] it was 0.593; in experiment [3] it was 0.294; in experiment [5] it was 0.181; in [6], 0.267; in experiment [7], -0.127. Further, the composite z-score stood at 0.367 in experiment [8]; 0.0289 in experiment [9]; 0.827 in [10]; 1.13 in experiment [11]; 0.0394 in [13]; 0.882 in [14]. The composite z-score was -0.0431 in [15]; 0.0068 in [16]; -0.282 in experiment [17]; -0.201 in experiment [18]; -0.0103 in experiment [19]; 0.0263 in experiment [20]. Moreover, the z-score in [4] was -1.05 (inactive); in experiment [12] it was -1.92.

Regarding `COc1ccccc1CN1C(=O)c2ccccc2[C@@H](C(=O)NCCN2CCOCC2)[C@@H]1c1ccc(CO)cc1`, the composite z-score in experiment [1] is 1.5; in experiment [2], -0.0936; in [3], 0.658; in experiment [5], -0.264; in experiment [6], 0.342; in [7] it was -0.502. Moreover, the composite z-score in [8] was -0.334; in experiment [9], -0.0485; in experiment [10] it was 0.52; in experiment [11], 0.623; in experiment [13], -0.725; in [14], -0.652. In addition, the composite z-score in [15] was 0.0041; in experiment [16] it was -0.185; in experiment [17], 0.123; in experiment [18] it was -0.232; in experiment [19], 1.01; in experiment [20] it was -0.737. The z-score in experiment [4] was -0.468 (inactive); in [12] it was -1.64.

Turning to `COC(=O)[C@@]1(Cc2ccccc2)[C@H]2c3cc(C(=O)N4CCCC4)n(C)c3C[C@H]2CN1C(=O)c1ccccc1`, the composite z-score is 0.762 in [1]; 1.23 in experiment [2]; 0.892 in [3]; -0.175 in experiment [5]; 0.237 in [6]; -0.141 in [7]. The composite z-score in experiment [8] was 0.803; in [9], -0.477; in experiment [10], 1.1; in experiment [11] it was 0.123; in experiment [13], -0.302; in experiment [14], 2.57. For the same compound, the composite z-score in [15] is 0.961; in experiment [16], -0.0481; in experiment [17] it was -0.2; in experiment [18], 0.268; in experiment [19] it was 1.28; in experiment [20], 0.455. Further, the z-score in experiment [4] was -1.91 (inactive); in experiment [12], -1.45.

For the compound `COCCCNC(=O)[C@@]1(C)c2ccccc2C(=O)N(Cc2cc(C(F)(F)F)cc(C(F)(F)F)c2)[C@H]1c1ccc(CO)cc1`, the composite z-score is 1.48 in [1]; -0.0291 in experiment [2]; 0.945 in experiment [3]; -0.607 in [5]; -0.514 in experiment [6]; -1.24 in [7]. Also, the composite z-score was -0.875 in experiment [8]; -1.62 in experiment [9]; -0.754 in experiment [10]; 1.32 in experiment [11]; -1.8 in experiment [13]; 0.0356 in experiment [14]. The composite z-score in [15] is 0.378; in [16] it was -0.154; in experiment [17], -0.0626; in experiment [18], 0.583; in experiment [19], -0.235; in experiment [20], 1.41. Further, the z-score in experiment [4] was 0.803 (inactive); in experiment [12] it was 0.261.
